Screening results deposited in PubChem by National Center for Advancing Translational Sciences (NCATS).
DRD3 antagonist – antagonists of human D3 dopamine receptor. P35462. D3R cells, DiscoveRx beta-arrestin luminescence, antagonist mode; hits give low values. max response, negative = inhibition, %. actives 2.5% (n = 360,000). AID 652054; in the data active = max response below about -50%; inconclusive = no clear call, values can overlap the other calls
Target sequence (P35462 whole entry, looked up): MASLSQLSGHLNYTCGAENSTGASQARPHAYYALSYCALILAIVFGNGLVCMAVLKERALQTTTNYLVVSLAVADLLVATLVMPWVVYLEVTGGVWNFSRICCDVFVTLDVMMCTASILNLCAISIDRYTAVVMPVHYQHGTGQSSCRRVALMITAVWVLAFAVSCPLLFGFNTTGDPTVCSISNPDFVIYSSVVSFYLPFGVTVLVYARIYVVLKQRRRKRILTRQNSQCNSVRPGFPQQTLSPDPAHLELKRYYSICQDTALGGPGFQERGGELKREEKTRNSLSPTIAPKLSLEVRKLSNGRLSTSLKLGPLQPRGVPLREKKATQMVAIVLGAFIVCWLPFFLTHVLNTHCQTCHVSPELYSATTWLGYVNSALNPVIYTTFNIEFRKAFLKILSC
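Cells plated overnight at 1500 cells/well, then exposed to library compounds with dopamine controls for 90 minutes at 37 degrees C. DiscoveRx reagent added for 30–60 minutes at room temperature; luminescence read, quantitative HTS format.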
DRD3 agonist – agonists of human D3 dopamine receptor; max activation, %; D3R DiscoveRx beta-arrestin cells, luminescence, 90 min; P35462; actives 0.58% (n = 410,000); in the data active = max activation above about 30%
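Agonist mode: compounds and dopamine controls were applied to plated cells for 90 min at 37 degrees C after an overnight attachment at 1500 cells/well. Luminescent read-out followed 30 - 60 minutes at room temperature with DiscoveRx detection reagent.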
KB-3-1 cytotox – KB-3-1 parental cell cytotoxicity; KB-3-1 viability, CellTiter-Glo ATP luminescence, 72 h; actives 1.4% (n = 400,000); Potency, µM (series often up to 46.1 µM), hits mostly cytotoxic; note: nearly all actives have a fitted effect of over 60% in size
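Parental KB-3-1 viability, qHTS format: 72 h compound exposure, 37 °C; CellTiter-Glo; media-only wells and DMSO plates as controls; concentration-effect fits on corrected data.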
MCF10A rerep – inducers of DNA re-replication in MCF 10A breast cells; MCF 10A DNA re-replication, Hoechst nuclear intensity, 48 h; actives 2.9% (n = 350,000); Potency, µM (doses to about 46.1 µM), actives largely listed as activators; note: nearly all actives have a fitted effect of over 50% in size
SW480 rereplic – DNA re-replication induction in SW480 cells | SW480 DNA re-replication, Hoechst DNA content imaging, 48 h | Potency, µM (highest dose often 46.1 µM), actives largely listed as activators | actives 1.8% (n = 340,000) | AID 624297; note: nearly all actives have a fitted effect of over 55% in size
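Image-based read-out: total Hoechst fluorescence of nuclei (405 nm excitation, 500-530 nm emission), with hits raising the fraction of high-intensity nuclei. SW480 colon cells incubated 48 hr with compounds at 37 C.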
KB-V1 MDR tox – kills drug-selected multidrug resistant KB-V1 cells | AID 1347076 | Potency, µM (top dose mostly 46.1 µM), hits mostly cytotoxic | actives 3.4% (n = 400,000) | KB-V1 MDR cells viability, CellTiter-Glo, 72 h; note: nearly all actives have a fitted effect of over 60% in size
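Drug-selected KB-V1 cells, grown in DMEM lacking phenol red with 10% FBS, receive compound titrations; after three days at 37 degrees C, surviving cell ATP is quantified by CellTiter-Glo luminescence and responses normalized and curve-fitted.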
Numbers stand for hits; - = inactive; ? = inconclusive; . = no result shown; [ ] = dose if it differs, or a comment. Most compounds without a hit are left out; they make up all but 8.9% or so of the library. Unless noted, calls come from the whole dose curve; as a rule, active = well fitted curve in the direction sought with a large enough effect; inconclusive = small, poorly fitted or top-dose-only effect, or another doubt; inactive = no such curve, though single readings can be large; an effect the other way counts as inactive or inconclusive.

SMILES	DRD3 antagonist	DRD3 agonist	KB-3-1 cytotox	MCF10A rerep	SW480 rereplic	KB-V1 MDR tox
Cc1ccc2nc(NC(=O)CN(C)S(=O)(=O)c3cccc4nsnc34)sc2c1	?	-	?	?	2.31µM	?
COc1ccc(NC(=O)CC(C)C)c([N+](=O)[O-])c1	-	-	-	-	-	-
NC(=O)c1sc2nc3c(c(-c4ccco4)c2c1N)CCCC3	-	-	-	-	-	?
CSc1nc(C)cc(OCC(=O)N/N=C/c2ccccc2O)n1	-	-	5.8µM	5.2µM	?	-
O=C(Nc1cc2ccc(O)cc2oc1=O)c1ccc(F)cc1	.	-	.	.	.	.
O=C(C1CCN(S(=O)(=O)c2ccc(Br)s2)CC1)N1CCN(c2cccc(Cl)c2)CC1	.	-	-	.	.	-
Cc1cc(Nc2cccc(C(F)(F)F)c2)nc2ccc(NC(=O)c3cccnc3)cc12	.	-	?	.	.	?
CC(=O)Nc1ccc(/C=C/c2nc3ccccc3[nH]c2=O)cc1	-	-	-	?	?	-
CCn1c(Cn2nnc(-c3ccccc3)n2)nnc1SCC(=O)Nc1cccc(C(C)=O)c1	-	-	-	20.6µM	?	-
CC(=O)c1sc(NC(=O)c2ccccc2)nc1-c1ccccc1	-	-	-	0.651µM	-	-
O=C(OCc1ccccc1)N1CCOCCOCCN(C(=O)OCc2ccccc2)CCOCCOCC1	-	-	-	-	-	?
CCOc1c(Cl)cc(C(=O)Nc2ccccc2-c2ccccc2)cc1Cl	-	-	?	-	-	21µM
CCCCn1c(=O)[nH]c(=O)c2c1nc(CN1C(=O)c3ccccc3S1(=O)=O)n2CCC	-	-	-	-	-	-
O=C(Cn1ncc2c3ccccc3n(Cc3cccc(Cl)c3)c2c1=O)NCc1cccs1	.	-	-	.	.	-
O=c1n(Cc2ccc(Cl)cc2)c2sc3c(c2c2ncnn12)CCCC3	-	-	?	?	-	?
CN(Cc1ccccc1)C(=O)c1oc(=O)c2ccccc2c1-c1ccccc1	-	-	-	?	?	8.2µM
CCOC(=O)C1CCN(C(=O)Cn2cccc2C(=O)c2ccccc2)CC1	-	-	-	-	-	20.6µM
CC1(C(=O)NCc2ccccc2)Cc2c(-c3cccc(C(N)=O)c3)ccnc2O1 (centres undefined)	-	-	6.5µM	.	.	-
CC(C)N(C)NC(=S)Nc1ccccc1	-	-	-	-	-	-
CCCN(CCC)CCCNC(=O)Cn1ncc2c3ccccc3n(Cc3ccccc3F)c2c1=O	.	-	-	.	.	-
CC(C)NC(=O)C1CCN(C(=O)N2CCOc3ccc(Cl)cc32)CC1	.	-	-	.	.	-
CCOC(=O)C1(S(=O)(=O)c2ccccc2)CCN(Cc2ccc(Cl)cc2)CC1	?	-	?	-	-	10µM
COc1cc(Br)c(/C=C/c2ccc3cccc(O)c3n2)cc1OC	-	-	-	-	-	-
Cc1ccc(C)c(SC2=NS(=O)(=O)c3ccccc32)c1	.	.	-	.	.	-
O=S(=O)(c1ccccc1)N1CCN(Cc2ccccc2)c2ccccc21	-	-	-	-	-	18µM
SMILES	DRD3 antagonist	DRD3 agonist	KB-3-1 cytotox	MCF10A rerep	SW480 rereplic	KB-V1 MDR tox
COC(=O)c1ccccc1S(=O)(=O)N1CCC(c2nc3ccccc3o2)CC1	-	-	-	-	-	12µM
COCCNC(=O)c1c(C)oc2nc(C)nc(N3CCOCC3)c12	.	-	.	.	.	.
CC(C)(C)OC(=O)NCCc1nnc(S(=O)(=O)Cc2ccc(Cl)cc2Cl)o1	-71	-	-	7.3µM	?	-
C=CCn1cccc(/C=C/C(=O)c2ccc(C(C)(C)C)cc2)c1=S	-60	-	-	13µM	?	?
COc1cccc(CNC(=O)CC(c2ccc(C)cc2)N2Cc3ccccc3C2=O)c1 (centres undefined)	.	-	-	.	.	-
COC(=O)c1ccccc1NC(=O)N1c2ccccc2Sc2ccccc21	-	-	?	8.2µM	-	-
COc1ccc(C=C2C(=O)c3ccccc3C2=O)cc1O	-	-	-	-	-	-
CN(c1ccccc1C(=O)Nc1ccccc1C(=O)NCc1ccco1)S(C)(=O)=O	-	-	-	-	-	15µM
CN1CCc2c(sc(NC(=O)c3ccc(S(=O)(=O)N4CCCC4)cc3)c2C(N)=O)C1	-	-	-	-	-	-
COc1ccc(NC(=O)N2CCCC(C(=O)NCCc3ccccc3)C2)cc1 (centres undefined)	-	-	-	-	-	23µM
COCCn1c(C)cc(C2=NNC(=Nc3ccccc3)SC2)c1C	-58.2	-	-	-	-[9.22 µM]	-
Cn1ccc2c(-c3ccccc3F)cc3c(c21)C1CCC3C1 (centres undefined)	-54	-	-	.	.	-
COCCCNC(=S)N/N=C/c1ccc(N(C)C)cc1Cl	-	-	-	?	29µM	-
CN1CCN(c2nc(Nc3ccccc3)nc(N)c2[N+](=O)[O-])CC1	-67	-	-	-	-	-
O=C(c1cc(Cl)c(=O)n(Cc2ccc(Cl)cc2)c1)N1CCOCC1	-	-	-	-	-	21µM
Cc1ccc(NC(=O)CSc2ccc(-c3ccccn3)nn2)cc1	-	-	-	-	-	?
COc1ccc(-c2cc(C(=O)NN)[nH]n2)cc1OC	-	-	-	?	?	-
CCOC(=O)N1CCN(C(=O)C(c2ccccc2)c2ccccc2)CC1	-	-	-	?	?	4.11µM
CCOC(=O)c1c(NC(=O)CN2CCCc3ccccc32)sc(C(C)=O)c1C	-	-	-	-	-	4.1µM
Cc1cccc(OCC(=O)N2CCC(c3nc4ccccc4o3)CC2)c1C	.	-	.	.	.	.
Cc1ccc(C(=O)NN(C)c2nc3ccccc3nc2C(F)(F)F)cc1	-	-	5.8µM	4.6µM	13µM	?
O=C(CN1C(=O)C2C3CCC(C3)C2C1=O)OCC(=O)c1cccc([N+](=O)[O-])c1 (centres undefined)	-	-	-	-	-	-
COc1ccc(N2CC(NC(=O)CCCc3ccccc3)CC2=O)cc1 (centres undefined)	.	-	.	.	.	.
